Among all 1,200 compounds or so, about 400 (33%) were called active. The rule behind the calls is not given here. Not all results are given here. Entries with a potency or affinity are not part of this list.
Assay: mammalian cell cytotoxicity, dose response, cytotoxicity control (AID 434958);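 note: cells exposed to compound for 72 hours before readout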
Details: cytotoxicity counter-screen; series mostly up to 40 µM

Compound	outcome
O=C(N/N=C/c1cccc(Br)c1)c1ccc(Cn2cc(Br)cn2)o1	inactive
O=C1OC(c2ccco2)=N/C1=C\c1ccc(-c2cccc(C(F)(F)F)c2)o1	inactive
CC1(C)C2CC=C(/C=N/NC(=O)c3ccccc3O)C1C2 (centres undefined)	inactive
CC1=NN(c2ccccc2)C(=O)/C1=C/c1c(O)[nH]c(=S)[nH]c1=O	inactive
Cc1cc(N2CCN(c3ccccc3)CC2)nc2ccccc12	inactive
COc1ccc(NC(=O)C(Cc2ccccc2)n2cccc2)c(OC)c1 (centres undefined)	inactive
CCCN1C(=O)c2ccc(C(=O)Nc3cc(C)on3)cc2C1=O	inactive
COc1ccc(OC)c(NC(=O)CSC2=C(C#N)C(c3ccco3)C3=C(CCCC3=O)N2)c1 (centres undefined)	inactive
CC(=O)c1ccc(-n2c(C)ccc2-c2ccccc2)cc1	inactive
COc1cc(NC(=S)NC(=O)c2cccs2)ccc1NC(=O)C(C)C	inactive
Cc1ccc(/C=C/C(=O)OCC(=O)NC(C)c2ccccc2)o1 (centres undefined)	inactive
CCOC(=O)N1CCC(N2CCN(S(=O)(=O)c3ccc(Cl)cc3)CC2)CC1	inactive
COc1ccc(-c2csc(Nc3ccc(C)cn3)n2)cc1OC	inactive
Cc1nnnn1/C(=C\c1ccccc1)C(=O)OCC(=O)Nc1ccc(Cl)cc1F	inactive
Cc1ccccc1OCC(=O)Nc1ccccc1-c1ccccc1	inactive
c1ccc(-c2noc(-c3cccc4ccccc34)n2)cc1	inactive
O=C(CC(=O)c1ccccc1)Nc1ccc2c(c1)OCCO2	inactive
Cc1ccc(CC(=O)Nc2nc3ccccc3[nH]2)cc1C	inactive
O=C(Cc1ccccc1Cl)Nc1nc2ccccc2[nH]1	inactive
COc1ccc2sc(-c3ccc(N(C)C)cc3)c(C#CC(C)(C)O)c2c1	inactive
CSc1nnc(C)c(/C=C/Nc2ccc(Cl)cc2)n1	inactive
Cn1cc(C(=O)N/N=C/C(Br)=C\c2ccccc2)ccc1=O	inactive
CCOc1cc(C(=O)N2CCC(CC3CC(c4ccccc4)=NO3)(C(=O)NCc3ccc(OC)cc3)CC2)cc(OCC)c1OCC (centres undefined)	inactive

Compound	outcome
CC/C(=N\NC(=S)NC(C)C)c1ccc(OC)c(OC)c1	inactive
c1ccc(-n2c3ccccc3c3ccccc32)cc1	inactive
CSc1cccc(NC(=O)c2ccc(Cl)nc2)c1	inactive
O=C(N[C@@H](Cc1ccccc1)C(=O)CCl)OCc1ccccc1	inactive
CC(C)C[C@H](NC(=O)c1nc[nH]c1C(=O)N1CCN(C(=O)OC(C)(C)C)CC1)C(=O)OCc1ccccc1	inactive
C/C(=N\NC(=O)c1cccc(Cl)c1)c1cccc(NC(=O)C(C)C)c1	inactive
O=C1CC(Nc2ccc(N3CCOCC3)cc2)C(=O)N1C1CCCCC1 (centres undefined)	inactive
O=C(O)CCN1C(=O)/C(=C/c2ccc(-c3nc4ccccc4s3)o2)SC1=S	inactive
COc1ccc(-c2cc3nc(C)cc(N4CC(C)CC(C)C4)n3n2)cc1 (centres undefined)	inactive
C/C(CC(=O)Nc1c(C)cc(C)cc1C)=N\NC(=O)c1cnccn1	inactive
O=C(OCC(=O)N1CCc2ccccc21)c1ccc(Cl)nc1	inactive
Cc1cc(NC(=O)CCS(=O)(=O)c2nc(-c3ccccc3)cc(C(F)(F)F)n2)no1	inactive
CC/C(=N\NC(=O)c1ccc(N(C)C)cc1)c1ccccc1	inactive
O=C(COn1nnc2ccc(Cl)cc21)NC12CC3CC(CC(C3)C1)C2	inactive
CCc1ccc(NC(=O)C2C3/C=C\CCCCC32)cc1 (centres undefined)	inactive
CCOC(=O)/C=C/c1ccc2c(c1)S(=O)(=O)N(Cc1ccc(OC)cc1)[C@H]2CC(=O)OCC	inactive
O=C(COC(=O)C1=COCCO1)Nc1ccc2c(c1)OCO2	inactive
CCOC(=O)c1c(C)[nH]c(N=Nc2ccccc2Cl)c1C	inactive
COCCCNCCOCCOc1ccc(C)cc1Br	inactive
COc1cccc(NC(=S)Nc2cc(C)cc(C)n2)c1	inactive
O=C(O)c1cc(-c2ccco2)nc2ccc(Br)cc12	inactive
CN(C)S(=O)(=O)n1cc(/C=C(\NC(=O)c2ccccc2)C(=O)NCCN2CCOCC2)c2ccccc21	inactive
CCOC(=O)c1ccc(N2CN(CCc3ccccc3)CNC2=S)cc1	inactive

Compound	outcome
CC(C)(C)c1nnc2sc(SCC(=O)c3cccs3)nn2c1=O	inactive
CNC(=O)COC(=O)c1ccccc1NC(=O)c1ccco1	inactive
CCCn1nc(NC(=O)c2ccco2)c2cc3cc(C)ccc3nc21	inactive
COc1ccc(NC(=O)CCc2ccccc2)cc1NC(=O)c1ccco1	inactive
C=CCOc1ccc(C2N3CC4(C)CN2CC(CCC)(C3)C4=O)cc1 (centres undefined)	inactive
CC(C(=O)Nc1nc2ccccc2[nH]1)N1C(=O)C2CC=CCC2C1=O (centres undefined)	inactive
CCC(=O)NC(=S)Nc1ccc(-c2nc3ccccc3s2)cc1	inactive
CCOc1ccc(S(=O)(=O)n2nnc3ccccc32)cc1C(C)C	inactive
COC(=O)c1c(-c2ccc(OC)cc2)oc2ccc(-c3cc(OC)c(OC)c(OC)c3)cc12	inactive
O=C(NCCC1=CCCCC1)NC1CCCCC1	inactive
CCC1CCCCN1C(=O)CSc1nnc(-c2ccc(Cl)s2)o1 (centres undefined)	inactive
O=C(NCc1ccco1)c1cc2n(n1)C(C(F)(F)F)CC(c1ccc(F)cc1)N2 (centres undefined)	inactive
O=C(CN1CCN(c2ccccn2)CC1)Nc1ccc(Cl)c(C(F)(F)F)c1	inactive
N#Cc1ccc(NC(=O)COC(=O)C2=COCCO2)cc1	inactive
CCOC(=O)c1c(C)oc2c1c(CN1CCN(C(=O)OCC)CC1)c(O)c1ccccc12	inactive
COc1cc2c(cc1OC)C(c1ccccc1)CC2=O (centres undefined)	inactive
Cc1ccccc1Cn1cc(NC(=O)CSc2nc3c(c(C(F)(F)F)n2)CCc2ccccc2-3)cn1	inactive
CCO[C@H]1OC(C(=O)NCc2nc3ccccc3[nH]2)=C[C@@H](c2cn(C(C)=O)c3ccccc23)[C@@H]1CCCO	inactive
CCCc1c(C)nc2c(OC)cccc2c1SCC(=O)O	inactive
O=C(O/N=C\c1ccc(N2CCCCC2)c([N+](=O)[O-])c1)c1c(F)cccc1F	inactive
c1ccc2c(c1)Cn1nc(Cc3nc4c(s3)CCCC4)nc1-2	inactive
COc1ccc2nc(NC(=O)NC3CCCCC3)sc2c1	inactive
CC(=O)c1ccc(N2CCN(c3ncc(C(F)(F)F)cc3Cl)CC2)cc1	inactive
